Most compounds without a hit are left out; they make up all but 2.3% or so of the library.
bovine MsrA act – activates bovine MsrA enzyme. purified bovine MsrA, absorbance read-out. activation, % at 10.6 µM. hit rate 0.3% among 360,000. AID 602163; in the data active = activation above about 7.5%;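 note: 0% = vehicle and 100% = reference activator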
MsrA inhibitor – inhibits bovine methionine sulfoxide reductase A; purified bovine MsrA, absorbance read-out; inhibition, % at 15.5 µM; hit rate 0.75% among 360,000; in the data active = inhibition above about 4.5%;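 note: 0% = vehicle wells with enzyme and 100% = reference inhibitor wells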
PP1 counter – counter-screen for PP5 inhibitors: inhibitors of human PP1-alpha | P62136 | purified PP1alpha, OMFP fluorescence | inhibition, % at 6.7 µM | hit rate 0.9% among 320,000 | AID 2235;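 active = inhibition above the mean inhibition of all tested compounds plus 3 SD, computed separately for each screening campaign, cut at about 15% in these data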
PP5 primary – PP5 (human) phosphatase inhibition; P53041; purified PP5c, OMFP substrate fluorescence; inhibition, % at 6.7 µM; hit rate 0.18% among 320,000; AID 1987;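 active = inhibition above the campaign's mean inhibition across all tested compounds plus 3 SD, cut at about 9.5% in these data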;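 note: 0% = DMSO only and 100% = 100 µM cantharidin control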
EBNA-1 inhibitor – blocks EBNA-1 binding to DNA; EBNA-1 DNA binding, fluorescence polarization; inhibition, % at 14.8 µM; hit rate 0.34% among 300,000; in the data active = inhibition above about 28%
ZTA DNA inh – counter-screen for EBNA-1 inhibitors: inhibitors of Epstein-Barr virus ZTA. ZTA-DNA binding, fluorescence polarization. AID 2234. inhibition, % at 11 µM. P03206. hit rate 0.15% among 320,000; in the data active = inhibition above about 33%
Target sequence (P03206 whole entry, looked up): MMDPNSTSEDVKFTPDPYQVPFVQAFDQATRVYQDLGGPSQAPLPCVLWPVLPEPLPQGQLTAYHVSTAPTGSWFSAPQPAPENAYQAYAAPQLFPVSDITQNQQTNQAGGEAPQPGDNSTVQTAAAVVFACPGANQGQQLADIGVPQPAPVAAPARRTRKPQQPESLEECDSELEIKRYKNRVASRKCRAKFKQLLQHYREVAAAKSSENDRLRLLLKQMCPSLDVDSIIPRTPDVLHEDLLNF
Active calls of the source: *; / = not tested or not shown; ! = not active in a repeat.

SMILES | bovine MsrA act | MsrA inhibitor | PP1 counter | PP5 primary | EBNA-1 inhibitor | ZTA DNA inh
CCS(=O)(=O)N1Cc2ccccc2CC1C(=O)Nc1nnc(SCc2c(Cl)cccc2Cl)s1 (stereo unspecified) | -4 | 1 | 17* | 0 | 3 | 1
CC1(C)CC(=O)C2=C(C1)N(Cc1cccnc1)C(=O)C2(NC(=O)c1cccnc1)C(F)(F)F (stereo unspecified) | 0 | 1 | -1 | 0 | 1 | -4
N=C1SC(c2ccccc2)C(=O)N1c1ncc(Cc2ccccc2Cl)s1 (stereo unspecified) | -2 | -1 | 16* | -1 | 1 | 14
O=C(Nc1ccccc1)N1CCN(c2nc3ccccc3s2)CC1 | -1 | 1 | -5 | 3 | 8 | 2
Cc1ccc(-c2csc(NC(=O)CSc3nnc4c(n3)[nH]c3ccccc34)n2)cc1 | 1 | 1 | 17* | 0 | 17 | 10
COc1cc(OC)cc(-n2nnnc2SCC(=O)N2CCCC2)c1 | -1 | 0 | 16* | 2 | 2 | -12
COc1ccc(CC(NC(C)=O)C(=O)NC2CCN(C(=O)C3CCCCC3)CC2)cc1OC (stereo unspecified) | -2 | 0 | 0 | -1 | 2 | -10
CC(=O)N1CCc2c(sc(NC(=O)c3cccc(N4C(=O)CCC4=O)c3)c2C(N)=O)C1 | -3 | 4.8* | 0 | 4 | 1 | 1
COc1ccc(NC(=O)Nc2nnc(-c3ccccc3SCc3ccccc3)s2)cc1 | -6 | 0 | 19* | 3 | 10 | 18
N#C/C(=C\c1ccc(-c2ccccc2[N+](=O)[O-])o1)C(=O)Nc1nc(-c2cccs2)cs1 | -8 | 1 | 16* | 2 | 1 | 5
N#Cc1cc(F)cc(OCCCN2CCC(C(O)(c3ccccc3)c3ccccc3)CC2)c1 | / | -1 | / | / | / | /
CCN(CC)c1ccc(NC(=O)COC(=O)/C=C/c2nc3ccccc3s2)cc1 | -11 | 1 | 15* | 1 | -2 | -13
CC(=O)NC1=C(Nc2ccc(N(C)C)cc2)C(=O)c2ccccc2C1=O | 1 | 0 | 6 | 3 | 41* | 37*
COc1cccc(C(=O)NNC(=O)c2ccc3ccccc3c2)c1 | -1 | 0 | / | / | / | /
CCn1c(SCC(=O)NC(=O)NCc2ccco2)nc2sc(C)c(C)c2c1=O | 1 | 0 | 6 | 0 | 28* | -11
CCCNC(=O)c1ccc(N2CCC3(CC2)CC(c2ccccc2)=NO3)c(NC(=O)c2ccc(Br)cc2)c1 | -4 | -1 | 9 | 2 | 24 | 4
CC(=O)Nc1ccc(-c2csc(NC(=O)C3CC(=O)N(c4ccc5c(c4)OCCO5)C3)n2)cc1 (stereo unspecified) | -2 | 0 | 16* | 4 | -3 | -11
COc1ccc(-n2c(SCC(=O)C(C)(C)C)nc3c(sc(=S)n3-c3ccccc3)c2=O)c(OC)c1 | -2 | 2 | 16* | 2 | -4 | 12
COc1ccc(N(CC(=O)NC2CC2)S(=O)(=O)c2ccccc2)cc1 | -4 | 0 | -4 | -3 | 3 | 15
COCCN(C(=O)C1CC(=O)N(Cc2ccccc2)C1)c1nc(-c2ccc([N+](=O)[O-])cc2)cs1 (stereo unspecified) | -6 | 1 | 17* | 2 | / | -2
CC(C)C(=O)NC(c1cccc([N+](=O)[O-])c1)c1ccc2cccnc2c1O (stereo unspecified) | 1 | -1 | 17* | 2 | -7 | 12
CC(C)(C)OC(=O)NCCCC[C@H](NC(=O)c1nc[nH]c1C(=O)NCc1ccccc1)C(=O)OC(C)(C)C | 1 | 1 | 11 | 7 | -3 | 10
O=C(Nc1ccc(-c2nc3ccccc3s2)cc1)C1=COCCO1 | -1 | 1 | 4 | -1 | 43* | 1
CCOC(=O)c1cnc(-n2nc(C)cc2C)nc1Nc1ccc(OC)cc1 | -12 | 0 | 9 | 0 | 16 | 17
O=c1c2c(nc3c(-c4cccc5ccccc45)c[nH]n13)CCC2 | -1 | 1 | 17* | -2 | -11 | 3
SMILES | bovine MsrA act | MsrA inhibitor | PP1 counter | PP5 primary | EBNA-1 inhibitor | ZTA DNA inh
CN(C)CCCNC(=O)c1c(N)[nH]c(C(=O)c2ccc(Br)cc2)c1-c1ccc(Br)cc1 | / | 0 | / | / | / | /
S=c1[nH]c2ccccc2o1 | -5 | 0 | -1 | 0 | 6 | 9
Nc1ccccc1S(=O)(=O)C(F)F | -4 | 1 | -4 | 0 | -1 | 6
CCCOc1ccccc1-n1sc2c(c1=S)-c1cc(OC)cc3c1N(C(=O)C3=O)C2(C)C | -4 | 0 | 17* | 1 | 5 | 3
Cc1c(O)cccc1C(=O)N[C@@H](CSc1ccccc1)[C@H](O)CN1C[C@H]2CCCC[C@H]2C[C@H]1C(=O)NC(C)(C)C | 1 | -1 | 17*! | 3 | 14 | 14
CCOC(=O)C(=CNc1ccc(OC)cc1[N+](=O)[O-])C(=O)OCC | -6 | 1 | -3 | 2 | 5 | -5

From PubChem
